# Bioassay records from PubChem BioAssay.
# Compounds with a hit are over-represented: about 19% of the library has one in this group of screens.
# LASV entry inh: blocks Lassa virus binding to or entry into cells; Lassa virus pseudotype entry inhibition, cell reporter; Potency, µM (doses to about 37.9 µM), without a hit: top-dose activity change, negative = inhibition, most hits filed as inhibitors; hit rate 1.2% among 300,000; AID 540256; calls by dose curve; tested in HEK293 cells; note: potency is the fitted concentration of half-maximal effect; % is set by controls: 0 for no effect and ±100 for the full control effect; nearly all actives have a fitted effect of over 50% in size
# Marburg entry inh: blocks Marburg virus binding to or entry into cells; Marburg virus pseudotyped entry inhibition, cell reporter; Potency, µM (doses to about 37.8 µM), without a hit: at the highest dose activity change, negative = inhibition, actives largely listed as inhibitors; hit rate 1.8% among 300,000; AID 540276; calls by dose curve; tested in HEK293 cells; note: potency is the fitted concentration of half-maximal effect; % is set by controls: 0 for no effect and ±100 for the full control effect
# CHX counter: counter-screen for Shiga toxin inhibitors: cycloheximide protein synthesis inhibition; cell reporter, cycloheximide protein synthesis inhibition counterscreen; max response, %; hit rate 12% among 300,000; AID 2314; in the data active = max response mostly above about 13%, no sharp cut-off; inactive = mostly below about 14%; note: read at 38.3 µM for the half of the compounds with a filed dose; 0% is about no effect
# Shiga inhibitor: blocks Shiga toxin action in Vero cells; AID 2315; Vero cells, Shiga toxin protein synthesis inhibition reporter; inhibition, % at 38.7 µM; hit rate 9.2% among 290,000; in the data active = inhibition mostly above about 28%, no sharp cut-off; inactive = mostly below about 43%; note: 0% is about no effect
# Pf growth 48h: P. falciparum growth inhibition at 48 hours (one generation); AID 504832; hit rate 5.9% among 310,000; Potency, µM (series often up to 28.7 µM), for the others: at the highest dose activity change, negative = inhibition, most hits filed as inhibitors; P. falciparum luciferase growth in erythrocytes, 48 h; note: potency is the fitted concentration of half-maximal effect; % is set by controls: 0 for no effect and ±100 for the full control effect
#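 Here the parasites carry a stable luciferase gene and grow inside erythrocytes in Albumax-based RPMI medium with compound for one erythrocytic cycle. Activity is scored as loss of luminescent signal.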
# Pf growth 96h: inhibits malaria parasite growth, 96 h. P. falciparum luciferase reporter growth, 96 h. Potency, µM (titrated, usually from 28.7 µM), inactives show at the highest dose activity change, negative = inhibition, usual class: inhibitors. hit rate 6.9% among 320,000. AID 504834; note: potency is the fitted concentration of half-maximal effect; % is set by controls: 0 for no effect and ±100 for the full control effect
#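 P. falciparum expressing integrated firefly luciferase grown in erythrocytes (2% hematocrit, 0.05% parasitemia final) with compounds for 96 hours at 37 C, 5% CO2. Growth inhibition read as loss of luminescence after adding luciferase detection reagent.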
# An asterisk follows results filed as active; ? = inconclusive; . = no result shown; [ ] = another dose, or the depositor's remark. Unless noted, calls come from the whole dose curve; as a rule, active = well fitted inhibition curve with a large enough effect; inconclusive = small, poorly fitted or top-dose-only effect, or another doubt; inactive = no such curve, though single readings can be large or run the other way.
SMILES,LASV entry inh,Marburg entry inh,CHX counter,Shiga inhibitor,Pf growth 48h,Pf growth 96h
Cc1csc(N/N=C/c2ccc([N+](=O)[O-])cc2)n1,-5%[46.1 µM],?,32*,67*,67%,?
Cc1cc(/C=C2\C(=O)NC(=O)N(Cc3ccco3)C2=O)c(C)n1-c1ccc(O)cc1,0%[46.1 µM],-16%[46.1 µM],17*,15,0%,29%
CN1C(=O)/C(=C/c2ccc(Cl)s2)C(=O)NC1=S,?,3%[46.1 µM],-2,-3,8%,-24%
COc1ccc(-c2csc(NC(=O)c3ccccc3OC)c2C(=O)O)cc1OC,.,.,1,.,?,?
O=C(CCn1cnc2onc(-c3ccc(F)cc3)c2c1=O)Nc1ccc(F)c(Cl)c1,22%[46.1 µM],.,.,.,.,.
COC(=O)C1=C(C)NC2=C(C(=O)CC(C)(C)C2)C1c1cn(Cc2ccc(Br)cc2)nc1-c1ccccc1 (stereo not drawn),-21%,?,2,-2,13µM*,?
O=C(Cn1cccc1)N1CCN(c2ccc(F)cc2)CC1,.,.,-7,-13,.,?
CC1CCCC2(C1)NC(=S)c1c(sc3c1CCCC3)N2 (stereo not drawn),9%,7%,15*,57,.,5.2µM*
C[C@]12CCC3C(CC[C@H]4C[C@@H](O)CC[C@]34C)C1CCC2=O (stereo partly drawn),-9%[46.1 µM],0%,.,.,.,.
COc1ccc(S(=O)(=O)N2CCOCC2)cc1NC(=O)COc1ccc(C)cc1,-10%,8%,.,.,.,.
COc1cc(CN2CCC(C(=O)NCC(C)(C)CN(C)C)CC2)ccc1OCc1ccccc1,.,.,13,.,9.3µM*,?
COc1ccc(NC(=O)c2ccc(-n3nc(C)cc3C)cc2)cc1OC,0%,-1%,2,-10,8%,57%
CNC(=S)N(CCc1c(C)[nH]c2ccc(Cl)cc12)Cc1cc(OC)c(OC)c(OC)c1,?,?,-4,-2,?,?
CCOc1ccc(C(=O)O[C@H]2[C@H](Cc3ccccc3)NS(=O)(=O)[C@H]3C[C@@H]4C=C[C@]23O4)cc1,.,.,.,.,2.1µM*,4.7µM*
CCCCN1CCc2c1nc1ccc(Br)cc1c2N,0%,?,-3,23,.,1.7µM*
c1ccc(COC2CCCN(Cc3nc(Cc4ccccc4)no3)C2)cc1 (stereo not drawn),.,.,1,9,?,14%
CC(=O)Nc1ccc(S(=O)(=O)N2CCCN(c3nc(C)cc(C)c3C#N)CC2)cc1,.,.,-2,-3,2%,-10%
COC(=O)CSc1nnc(C)c(=O)[nH]1,12%,4%,-1,-9,6%,.
O=C(Nc1nccs1)c1ccc(Cl)c(S(=O)(=O)N2CCOCC2)c1,11%,-8%,29,19,-8%,?
Cc1cc(C(=O)CN2C(=O)c3ccccc3S2(=O)=O)c(C)n1CC1CCCO1 (stereo not drawn),0.46µM*,0.58µM*,-9,-24,2.1µM*,10%
C=CCn1c(NS(=O)(=O)c2ccccc2)c(S(=O)(=O)c2ccc(C)cc2)c2nc3ccccc3nc21,-12%,-16%,9,16,3.3µM*,?
CC(=O)N1CCc2cc(C(=O)CN3CCN(C(=O)c4ccco4)CC3)ccc21,.,.,-1,11,.,?
Cc1nc(N2CCN(C(=O)c3ccco3)CC2)c2c3c(sc2n1)CCCC3,-56%,?,-1,-3,?,?
O=C(CN1CCCCCC1)Nc1cc(C(F)(F)F)ccc1Cl,-6%,-5%,1,-7,6%,0%
O=C1CCCN2N=C(SCC(=O)Nc3ccc([N+](=O)[O-])cc3)SC2=N1,-21%,?,-2,-12,5%,51%
SMILES,LASV entry inh,Marburg entry inh,CHX counter,Shiga inhibitor,Pf growth 48h,Pf growth 96h
Nc1nn(S(=O)(=O)c2ccccc2)cc1-c1cccc([N+](=O)[O-])c1,-11%,-23%[46.1 µM],13,4,10µM*,20%
COc1cccc(N2CCN(C(=O)c3cnn(-c4ccc(C)cc4C)c3C3CCN(C(=O)OC(C)(C)C)CC3)CC2)c1,1.1µM*,.,.,.,.,.
COc1ccc(C=C2C=C(C(C)(C)C)C(=O)C(C(C)(C)C)=C2)cc1OC,14%[46.1 µM],?,-1,-9,?,0%
O=C(NCCN1CCOCC1)C(=O)NCC1OCCN1S(=O)(=O)c1ccc(Br)cc1 (stereo not drawn),11%,3%,1,-10,-2%,5%
Cc1c(C(=O)OCc2ccccc2)[nH]c2c1C(=O)CC(c1ccc(Cl)cc1)C2 (stereo not drawn),-10%[46.1 µM],-30%[46.1 µM],.,.,.,.
O=C(NC1CCCC1)C(c1ccccn1)N(C(=O)c1csnn1)c1ccc(F)cc1 (stereo not drawn),-5%,2%[46.1 µM],4,25,4%,5%
CCOC(=O)c1nnc2cc(C)nn2c1C,.,.,0,-1,11%,2%
CCCSCCCNC(=O)c1ccc(NC(=O)C2=CSCCO2)cc1,.,.,11,67*,4%,?
CCOc1ccc(S(=O)(=O)N2CCCCC2)cc1NC(=O)CN1C(=O)NC(C)(c2ccc(C)cc2)C1=O (stereo not drawn),?,?,.,.,13µM*,7.4µM*
COc1ccc2c(C)c(C(=O)N3CC[C@@H](N4CCC(O)CC4)[C@H](O)C3)oc2c1,.,.,-2,-12,?,-18%
Cc1ncc(CO)c(/C=N/NC(=S)Nc2cccc(Cl)c2)c1O,.,.,2,-5,?,?
Cc1cc(Br)c(OCc2ccc(C(=O)N/N=C3\CC4CC=CC34)cc2)c(Br)c1 (stereo not drawn),?,?,0,-9,10µM*,?
CCOC(=O)C1CCCN(C(=O)c2cn(C)c3ccc(S(=O)(=O)N4CCCC4)cc3c2=O)C1 (stereo not drawn),5%,23%,-3,-12,-21%,-24%
NC(=O)c1cc([N+](=O)[O-])ccc1NCCN1C(=O)c2ccccc2C1=O,.,.,23*,65*,2%,-29%
CC1CN(S(=O)(=O)c2cccc(C(=O)Nc3ccc(S(=O)(=O)NC4=NCCCCC4)cc3)c2)CC(C)O1 (stereo not drawn),-8%,?,.,.,13µM*,?
CCS(=O)(=O)N1Cc2ccccc2CC1C(=O)Nc1cccc(OC)c1 (stereo not drawn),6%[46.1 µM],3%[46.1 µM],24*,124*,3%,?
CC(C)CCN1CCNC(=O)C1CC(=O)N(C)CCCN1CCOCC1 (stereo not drawn),1%,-2%,5,-16,37%,88%
CCCCCOc1ccc(Br)cc1CSC(=N)N,.,.,-7,-19,10µM*,?
CN(C)CCNC(=O)c1cc2c(s1)-c1ccc(Cl)cc1SC2,.,.,-8,-20,2.6µM*,52%
COCCN(C(=O)Cc1cccs1)C(C(=O)NCc1ccc(OC)cc1)c1ccc(C(C)C)cc1 (stereo not drawn),?,?,-2,31,2.1µM*,2.9µM*
O=C(Nc1ccc(CN2CCCCC2)cc1)Nc1ccc(Br)cc1Cl,?,10µM*,-1,7,?,13%
CN(c1ccc(C(=O)NCCSCc2c(F)cccc2Cl)cc1)S(C)(=O)=O,-25%[46.1 µM],?,-10,-7,-14%,39%
Cc1ccc(Nc2ccc([N+](=O)[O-])cn2)cc1Cl,-1%,-15%,27*,46*,?,-8%
COc1cc(CN2CCN(S(=O)(=O)c3ccc(NC(C)=O)cc3)CC2)cc(OC)c1O,3%,-13%,-4,-15,-1%,14%
Cc1cc(C(=O)Nc2cccc(S(=O)(=O)N3CCCCC3)c2)c2ccccc2n1,-21%,-20%,8,-3,?,?
